The sample as a whole holds a higher share of hits than the screen did.
Pf Dd2 growth: inhibitors of Plasmodium falciparum Dd2 growth; P. falciparum Dd2 growth, SYBR Green, 72 h; 4.3% of 120,000 active; AID 1347417; Potency, µM (top dose mostly 28.9 µM), without a hit: at the highest dose activity, negative = inhibition, usual class: inhibitors; active = well fitted inhibition curve with a large enough effect;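 note: plate controls were DMSO vehicle for no effect and reference drug for full effect; nearly all actives have a fitted effect of over 65% in size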
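Readout: SYBR Green fluorescence, 485 nm excitation, 535 nm emission, after ~16 h lysis at 37C. Before that, Dd2-infected red cells (2.5% hematocrit) grew 72 h with compound, 29 uM top final concentration.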
The depositor's hits bear a star; [ ] = dose if it differs, or a comment. Potency is the fitted concentration of half-maximal effect.

What do the screens show for `COc1ccc(OC)c(NC(=O)CSC2=Nc3ccccc3C3=NC(CC(=O)NCc4ccco4)C(=O)N23)c1` (centres undefined)?
Pf Dd2 growth: inactive

Results for Cc1cnc(-c2ccncc2)n1C1CCCN(C(=O)C2(c3ccccc3)CC2)C1 (centres undefined) ?
Pf Dd2 growth: inactive

How did O=C(NC[C@H]1Cn2ccnc2CO1)NC1CCCCC1 do in these assays?
Pf Dd2 growth: -20%[44.1 µM]

What do the screens show for `COc1cc2c(cc1OC)C(CC(=O)O)N(C(=O)Nc1cc(OC)c(OC)c(OC)c1)CC2` (centres undefined)?
Pf Dd2 growth: inactive

What do the screens show for `COc1ccc(C(=O)N2CCC(c3n[nH]c(=O)n3-c3ccc(C)cc3)CC2)c(OC)n1`?
Pf Dd2 growth: -3%

What do the screens show for `O=C1CCN(S(=O)(=O)c2ccccc2)CCCN(Cc2ccc3[nH]ccc3c2)CCN1`?
Pf Dd2 growth: 11µM*

What do the screens show for `O=C(c1ccc2c(c1)OCO2)N1C[C@@H]2C[C@H](C1)c1ccc(-c3cccc(C(F)(F)F)c3)c(=O)n1C2`?
Pf Dd2 growth: -16%

Results for CN1[C@@H](CCC(=O)NCc2cccnc2)CNC(=O)[C@@H]2[C@H]1CCN2C1CCCCC1 ?
Pf Dd2 growth: 17%[44.1 µM]

What do the screens show for `CCCCN1C(=O)[C@@H]2C[C@@H](O)CN2C2(CN(Cc3ccc(OC)cc3)C2)C1=O`?
Pf Dd2 growth: -28%[44.1 µM]

What do the screens show for `Cc1cccc(-c2noc([C@@H]3Cc4nc[nH]c4CN3C(=O)c3ccc(F)cc3)n2)c1`?
Pf Dd2 growth: inactive

Results for CCC1(N2CCN(S(=O)(=O)c3ccccc3Cl)CC2)CCN(S(C)(=O)=O)C1 (centres undefined) ?
Pf Dd2 growth: inactive

What do the screens show for `Cc1nc([C@@H]2CN(C(=O)c3ccc(Cl)s3)C[C@H]2C(N)=O)n[nH]1`?
Pf Dd2 growth: 0%

How did CS(=O)(=O)N1CCC(C2CCN(C(=O)NCCc3ccccc3)C2)CC1 (centres undefined) do in these assays?
Pf Dd2 growth: -7%

How did CC(=O)N1C[C@@H]2OCC(=O)N(C)[C@@H]2C1 do in these assays?
Pf Dd2 growth: 1%[76.6 µM]

Results for CCc1ccc(S(=O)(=O)N(C)CC2CCOCC2)cc1 ?
Pf Dd2 growth: -2%

What do the screens show for `CCOC(=O)c1ccc(NC(=O)c2csc3c2CCCC3)cc1`?
Pf Dd2 growth: -22%

What do the screens show for `CN(Cc1ccccn1)c1ccc(-c2nc(Cc3ccc(F)cc3)no2)cn1`?
Pf Dd2 growth: -27%

How did CCCS(=O)(=O)c1c(S(=O)(=O)CCC)c2cc(C(C)(C)C)ccn2c1C(=O)c1ccc(OC)c(OC)c1 do in these assays?
Pf Dd2 growth: 2.8µM*

What do the screens show for `CC(C)N1CCCC2(CCN(C(=O)c3cn[nH]c3-n3cnnn3)C2)C1=O` (centres undefined)?
Pf Dd2 growth: -1%

How did O=C(c1c(F)cccc1F)N1CCC2(CC1)NC(=O)N(Cc1ccc(F)cc1)C2=O do in these assays?
Pf Dd2 growth: -21%

How did Cc1ccccc1Cn1c2ccccc2c2cnn(CC(=O)NCc3ccccn3)c(=O)c21 do in these assays?
Pf Dd2 growth: 0%

Results for CCOC(=O)c1nc(Nc2ccc(C(=O)OC(C)C)cc2)c2ccccc2n1 ?
Pf Dd2 growth: 3.2µM*

What do the screens show for `Cc1cnc(C2CC2)n1C1CCN(C(=O)NC(C)C)CC1`?
Pf Dd2 growth: -14%

How did C[C@@H](NC(=O)Cc1ccccc1)c1onc(-c2ccc(Cl)cc2)c1C(=O)O do in these assays?
Pf Dd2 growth: -8%[44.1 µM]

How did COc1ccc(OCc2nnc(C(=O)N3CCC[C@@H]3c3nc4ccccc4[nH]3)n2-c2ccccc2)cc1 do in these assays?
Pf Dd2 growth: inactive

What do the screens show for `O=S(=O)(NCC1Cn2cccc2CN1Cc1cccnc1)c1ccc(F)cc1` (centres undefined)?
Pf Dd2 growth: -15%

What do the screens show for `O=C(Cn1c(-c2cccs2)cc2ccccc21)NCCCN1CCN(c2ccc(F)cc2)CC1`?
Pf Dd2 growth: 10µM*

How did O=C(c1csc(N2CCN(c3ccccc3)CC2)n1)N1CCN(C2CCCCC2)CC1 do in these assays?
Pf Dd2 growth: inactive

What do the screens show for `COc1ccccc1C(=O)N1CCC(N2CCCC2=O)CC1`?
Pf Dd2 growth: 0%[44.1 µM]

How did Cc1noc(-c2cn(C3CCN(C(=O)c4ccccc4)CC3)nn2)n1 do in these assays?
Pf Dd2 growth: 7%

Results for Clc1ccccc1C1(c2ccnc(-c3ccccc3)n2)CCNCC1 ?
Pf Dd2 growth: 10µM*

How did Cc1cccc(C)c1NC(=O)Cn1c(=O)n(-c2ccccc2)c(=O)c2c1cc(C)n2C do in these assays?
Pf Dd2 growth: 60%

What do the screens show for `CC(C)NC(=O)CN1CN(c2ccccc2)C2(CCN(C(=O)NCc3ccccc3)CC2)C1=O`?
Pf Dd2 growth: inactive

Results for Cc1ccc2c(c1)N1C(=O)OC[C@@H]1CCN(C(=O)c1ccc(C#N)cc1)C2 ?
Pf Dd2 growth: -2%[44.1 µM]

How did COc1ccc(-c2nc(C)nc3c2CN(Cc2ccc(NC(C)=O)cc2)CC3)cc1 do in these assays?
Pf Dd2 growth: inactive

How did C=CCC1(CO)CCCN(Cc2nc(C)cc(-c3ccccc3)n2)C1 (centres undefined) do in these assays?
Pf Dd2 growth: 8.9µM*

What do the screens show for `CCCN1CCN(C(=O)Cn2ncc3c4ccccc4n(Cc4cccc(Cl)c4)c3c2=O)CC1`?
Pf Dd2 growth: 11µM*

How did O=C(C1CCCC1)N1CCC(CCOc2ccc(F)cc2)C1 (centres undefined) do in these assays?
Pf Dd2 growth: inactive

Results for Cc1noc(-c2nc(-c3ccc(N(C)C)cc3)no2)n1 ?
Pf Dd2 growth: -24%

What do the screens show for `COc1cccc(-c2cc(-c3ccc(=O)[nH]c3)c3cncn3c2)c1`?
Pf Dd2 growth: inactive

What do the screens show for `CC#CCn1cc2c3c(cccc31)[C@H](CC(C)C)N[C@H](C(=O)NCc1ccc(OC)cc1)C2`?
Pf Dd2 growth: -30%

What do the screens show for `COCC(=O)N1CCC(Oc2ccccc2C(=O)N(C)Cc2ncccc2C)CC1`?
Pf Dd2 growth: -3%

How did CN(C(=O)Cc1cccc(Cl)c1)C1CCCc2ccccc21 (centres undefined) do in these assays?
Pf Dd2 growth: 14µM*

What do the screens show for `Cc1cnc(CCNC(=O)c2ccnn2C)n1C1CC1`?
Pf Dd2 growth: 4%

How did O=C(NC1CCCCC1)C1CN(C(=O)c2cccc(Br)c2)CC12CCOCC2 (centres undefined) do in these assays?
Pf Dd2 growth: -16%

What do the screens show for `CCN(Cc1ccccc1)C(=O)CCC[C@@H]1[C@H]2CCCN3CCC[C@@H](CN1C(=O)c1ccccc1)[C@@H]23`?
Pf Dd2 growth: 2µM*

Results for CNC(=O)c1ccc2c(c1)N=C(C)c1cc(C)ccc1S2 ?
Pf Dd2 growth: inactive

How did Cc1ccc(CN2CCC3(Cc4ccccc4NC3=O)C2)cc1 (centres undefined) do in these assays?
Pf Dd2 growth: 8.9µM*

Results for O=C1[C@@H]2CSC(c3ccc(C(F)(F)F)cc3)N2C(=O)N1c1ccccc1 (some centres undefined) ?
Pf Dd2 growth: 12%

Assay outcomes: PubChem, National Center for Advancing Translational Sciences (NCATS)
